# FECH block: inhibitors of human ferrochelatase; P22830; purified FECH, Ni-mesoporphyrin absorbance 550 nm; calls only at 10 µM (by protocol); 3.3% of 20,000 active; AID 1671448;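 active = enzyme reaction rate more than 3 SD below the solvent-only control wells on the same plate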;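 also: lower slope than DMSO wells means FECH inhibition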
# * hit, by the source's call; i = inactive; + = active, no number. This excerpt belongs to a sample that is enriched for hits.
SMILES,FECH block
CCC1CN(Cc2cccc(F)c2C)CCN1C(C)C (stereo not given),i
COc1ccccc1CC(C)NCc1ccc2nonc2c1 (stereo not given),i
O=C(Nc1ccon1)c1cccn(Cc2cccc(Cl)c2)c1=O,+
Cc1ccc(CN2CCCN(CC(N)=O)S2(=O)=O)cc1,i
c1cc(C2NCCc3[nH]cnc32)c2cc[nH]c2c1 (stereo not given),i

# Screening data as filed in PubChem.
